How the values were obtained:
Assay in all cases: PBM binding z-score (relative to random genomic background probes); higher = stronger binding; sequences stand for … in GC…GCGATTGACAGCGTAGAATGAAGG
[1] = system: FXR:RXRa (NR concentration 270 nM, RXRa partner concentration 90 nM)
Method in brief: (§1)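 On custom Agilent 4×180K arrays, double-stranded probes with 34-nt variable regions carried direct-repeat seeds, single-nucleotide variants, half-site ablations or random human genomic background. Ligand-free nuclear receptor dimers were applied for 1 h, and binding was read with antibodies against each partner (one per run). Binding z-scores come from regression-normalized fluorescence, with the random background probes as reference.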

[2] = system: LXRa:RXRa (NR concentration 270 nM, RXRa partner concentration 90 nM)
Method in brief: as §1

[3] = system: LXRa homodimer (NR concentration 270 nM)
Method in brief: as §1

[4] = system: LXRb:RXRa (NR concentration 270 nM, RXRa partner concentration 90 nM)
Method in brief: as §1

[5] = system: LXRb homodimer (NR concentration 270 nM)
Method in brief: as §1

[6] = system: PPARa:RXRa (NR concentration 270 nM, RXRa partner concentration 90 nM)
Method in brief: as §1

[7] = system: PPARg:RXRa (NR concentration 180 nM, RXRa partner concentration 90 nM)
Method in brief: as §1

[8] = system: PPARg:RXRa 270nM:90nM, anti-RXR (NR concentration 270 nM, RXRa partner concentration 90 nM)
Method in brief: as §1

[9] = system: PPARg:RXRa 30nM:10nM, anti-RXR (NR concentration 30 nM, RXRa partner concentration 10 nM)
Method in brief: as §1

[10] = system: PPARg:RXRa 90nM:30nM, anti-RXR (NR concentration 90 nM, RXRa partner concentration 30 nM)
Method in brief: as §1

| Sequence | PBM binding z-score [1] | PBM binding z-score [2] | PBM binding z-score [3] | PBM binding z-score [4] | PBM binding z-score [5] | PBM binding z-score [6] | PBM binding z-score [7] | PBM binding z-score [8] | PBM binding z-score [9] | PBM binding z-score [10] |
| --- | --- | --- | --- | --- | --- | --- | --- | --- | --- | --- |
| CCGGCTGGGGCAAAGGTTACCATACTCAGTACGA | 1.59 | 1.59 | -0.197 | 2.03 | -1.05 | 4.48 | 8.25 | 7.31 | 6.14 | 7.57 |
| TCATATAGGTAAAGGTGAGAGTCGAACGATATGA | 0.752 | 0.731 | -0.322 | 1.01 | -0.291 | 2.5 | 3.11 | 4.06 | 4.06 | 3.83 |
| TCGAGGAGGTTACCAATGGGGCATTCAGCTTTCT | 0.893 | 2.72 | -0.21 | 2.47 | -0.369 | 2.29 | 0.171 | 1.2 | 1.46 | 1.09 |
| TGAATGAGGTTATAAGAACAGGGAACGTTGCAAA | 1.63 | 1.18 | -0.262 | 1.03 | 0.118 | 2.32 | 1.33 | 1.6 | 0.909 | 1.08 |
| ACTTACGGGCCAACGAGGTTATAGCACGCGTATA | 0.283 | 0.557 | -0.119 | 0.645 | -0.0337 | 1.16 | 0.891 | 0.372 | 0.0261 | 0.602 |
| AATGCAGGGTCATCGTAGGCCAGAGTACGCACAG | 7.22 | 6.03 | 1.22 | 4.54 | -0.0477 | 5.97 | 6.45 | 5.75 | 2.6 | 4.62 |
| TCTGCTAGGTCTGTTGGTCAGCTAACGAGCTGCC | -0.418 | -0.439 | -1.21 | -0.715 | 0.485 | -0.204 | -1.23 | 0.384 | 0.834 | 0.687 |
| CCTCGGGGGACAACAGGAGGTCAGAGCTGCCAGA | 2.56 | 3.46 | 1.7 | 3.52 | 4.28 | 3.13 | 1.01 | 1.67 | 0.217 | 1.17 |
| AGAATGAGGTTACCAAAGATCAGGGATACGCTTG | 1.93 | 5.68 | 0.0211 | 2.95 | 0.0562 | 3.28 | 2.84 | 2.6 | 1.03 | 1.77 |
| AGTCAAAGTTTAGGACGAGGTAACGTAAAGCACG | 0.493 | -0.103 | -0.205 | -0.158 | -0.175 | 0.331 | 0.904 | 0.793 | 0.252 | 0.625 |
| CCTATCAGGCCAGGGTCACTCAAGCATTTCGCTT | 2.19 | 1.74 | -0.264 | 2.23 | -0.67 | 3.33 | 0.918 | 1.93 | -0.162 | 0.886 |
| TGAATGCGGTTAAAGATCAGGGAACGTGGCGTCG | -0.28 | -0.16 | -0.66 | -0.519 | -0.199 | 1.25 | 1.64 | 3.54 | 1.66 | 2.98 |
| TAGCCTACGTCATGGGCCAGTATACCACGCGAAC | -0.49 | -0.556 | -0.342 | -0.379 | -0.666 | -0.649 | 0.599 | -0.711 | -0.624 | -0.961 |
| AGAATGAGGTTATTAAGATCAGTGAATTGCGGTC | 1.66 | 1.74 | 0.236 | 1.27 | 0.0793 | 2.7 | 1.43 | 1.81 | 0.385 | 0.958 |
| CGAACTAGGTCAGAACCGGACAGTGAAGGATGAT | 0.841 | 0.508 | -0.0192 | 0.198 | -0.379 | 2.72 | 4.56 | 4.31 | 1.5 | 3.4 |
| CAGACAGGGTCAGCTAGGCCAGAGTAGGGACGGC | 4.38 | 2.22 | -0.426 | 1.75 | -0.493 | 4.34 | 2.66 | 2.47 | 0.42 | 1.51 |
| CATCCAAGGTCAATGCTAGGTCAGTGAAAGCATT | 6.67 | 5.98 | 4.36 | 4.42 | 1.77 | 5.06 | 4.32 | 4.66 | 1.44 | 3.53 |
| ACAGCCAGGTGATGAAGGTAACTCAGGCTATCAT | -0.381 | -0.496 | -0.468 | -0.553 | -0.982 | 0.0268 | 0.565 | -0.0458 | -0.229 | -0.315 |
| CCAGACAGGTGAGAAGGTAACGCAGCCTCGATTA | -0.0305 | 0.0782 | -0.18 | 0.115 | -0.496 | 0.743 | 0.809 | 0.998 | -0.268 | 0.809 |
